{"source": "the supplement of paper PMC12282887", "assay_in_all_cases": "promoter activity interaction Z-score (Lux/OD deviation from empty-vector control); higher = stronger promoter induction by the compound", "key": {"[1]": {"system": "E. coli BW25113 acrABp lux reporter", "outline": "(§1)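 Four 1:2 dilutions of each compound were tested in biological duplicates on E. coli BW25113 carrying low-copy luxCDABE promoter reporters, either wild type or deleted for one of three genes. Cultures of 40 µl LB Lennox in 384-well plates were kept at 37°C and read for OD600 and luminescence every 30 min for 12 h. Integration windows were 0–8 h for wild type and 1–9 h for deletion strains, and wells under 10% of the median growth value were discarded. The score is a Z-transformed residual of growth-normalised luminescence relative to a control fit.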"}, "[2]": {"system": "E. coli BW25113 micFp lux reporter", "outline": "as §1"}, "[3]": {"system": "E. coli BW25113 ompFp lux reporter", "outline": "as §1"}, "[4]": {"system": "E. coli BW25113 robp lux reporter", "outline": "as §1"}, "[5]": {"system": "E. coli BW25113 soxSp lux reporter", "outline": "as §1"}, "[6]": {"system": "E. coli BW25113 tolCp lux reporter", "outline": "as §1"}, "[7]": {"settings": "24.3 µg/ml, genetic background: wild type"}, "[8]": {"settings": "24.3 µg/ml, genetic background: ΔmarA"}, "[9]": {"settings": "24.3 µg/ml, genetic background: Δrob"}, "[10]": {"settings": "24.3 µg/ml, genetic background: ΔsoxS"}, "[11]": {"settings": "48.5 µg/ml, genetic background: wild type"}, "[12]": {"settings": "48.5 µg/ml, genetic background: ΔmarA"}, "[13]": {"settings": "48.5 µg/ml, genetic background: Δrob"}, "[14]": {"settings": "48.5 µg/ml, genetic background: ΔsoxS"}, "[15]": {"settings": "97.1 µg/ml, genetic background: wild type"}, "[16]": {"settings": "97.1 µg/ml, genetic background: ΔmarA"}, "[17]": {"settings": "97.1 µg/ml, genetic background: Δrob"}, "[18]": {"settings": "97.1 µg/ml, genetic background: ΔsoxS"}, "[19]": {"settings": "194.2 µg/ml, genetic background: wild type"}, "[20]": {"settings": "194.2 µg/ml, genetic background: ΔmarA"}, "[21]": {"settings": "194.2 µg/ml, genetic background: Δrob"}, "[22]": {"settings": "194.2 µg/ml, genetic background: ΔsoxS"}}, "note": "± gives the standard deviation of the averaged measurements."}
{"molecule": "Cn1c(=O)c2c(ncn2C)n(C)c1=O", "note": "[Caffeine]", "values": [{"measurement": "promoter activity interaction Z-score", "setting": "[1]; [7]", "result": "-0.0906 ± 0.17"}, {"measurement": "promoter activity interaction Z-score", "setting": "[1]; [8]", "result": "1.25 ± 2.5"}, {"measurement": "promoter activity interaction Z-score", "setting": "[1]; [9]", "result": "0.229 ± 0.12"}, {"measurement": "promoter activity interaction Z-score", "setting": "[1]; [10]", "result": "0.234 ± 0.23"}, {"measurement": "promoter activity interaction Z-score", "setting": "[1]; [11]", "result": "0.0551 ± 0.06"}, {"measurement": "promoter activity interaction Z-score", "setting": "[1]; [12]", "result": "0.244 ± 1.1"}, {"measurement": "promoter activity interaction Z-score", "setting": "[1]; [13]", "result": "0.254 ± 0.35"}, {"measurement": "promoter activity interaction Z-score", "setting": "[1]; [14]", "result": "0.3 ± 0.18"}, {"measurement": "promoter activity interaction Z-score", "setting": "[1]; [15]", "result": "0.0174 ± 0.31"}, {"measurement": "promoter activity interaction Z-score", "setting": "[1]; [16]", "result": "0.17 ± 0.29"}, {"measurement": "promoter activity interaction Z-score", "setting": "[1]; [17]", "result": "0.132 ± 0.014"}, {"measurement": "promoter activity interaction Z-score", "setting": "[1]; [18]", "result": "0.864 ± 1"}, {"measurement": "promoter activity interaction Z-score", "setting": "[1]; [19]", "result": "0.303 ± 0.24"}, {"measurement": "promoter activity interaction Z-score", "setting": "[1]; [20]", "result": "-0.0252 ± 0.29"}, {"measurement": "promoter activity interaction Z-score", "setting": "[1]; [21]", "result": "0.0753 ± 0.22"}, {"measurement": "promoter activity interaction Z-score", "setting": "[1]; [22]", "result": "0.762 ± 0.37"}, {"measurement": "promoter activity interaction Z-score", "setting": "[2]; [7]", "result": "1.28 ± 0.39"}, {"measurement": "promoter activity interaction Z-score", "setting": "[2]; [8]", "result": "1.01 ± 0.13"}, {"measurement": "promoter activity interaction Z-score", "setting": "[2]; [9]", "result": "0.0768 ± 0.058"}, {"measurement": "promoter activity interaction Z-score", "setting": "[2]; [10]", "result": "1.65 ± 0.72"}, {"measurement": "promoter activity interaction Z-score", "setting": "[2]; [11]", "result": "2.71 ± 0.15"}, {"measurement": "promoter activity interaction Z-score", "setting": "[2]; [12]", "result": "1.72 ± 0.17"}, {"measurement": "promoter activity interaction Z-score", "setting": "[2]; [13]", "result": "-0.0682 ± 0.092"}, {"measurement": "promoter activity interaction Z-score", "setting": "[2]; [14]", "result": "2.27 ± 0.1"}, {"measurement": "promoter activity interaction Z-score", "setting": "[2]; [15]", "result": "3.93 ± 0.29"}, {"measurement": "promoter activity interaction Z-score", "setting": "[2]; [16]", "result": "3.13 ± 0.049"}, {"measurement": "promoter activity interaction Z-score", "setting": "[2]; [17]", "result": "-0.0129 ± 0.082"}, {"measurement": "promoter activity interaction Z-score", "setting": "[2]; [18]", "result": "4.2 ± 0.47"}, {"measurement": "promoter activity interaction Z-score", "setting": "[2]; [19]", "result": "9.84 ± 0.76"}, {"measurement": "promoter activity interaction Z-score", "setting": "[2]; [20]", "result": "6.96 ± 1.9"}, {"measurement": "promoter activity interaction Z-score", "setting": "[2]; [21]", "result": "0.216 ± 0.022"}, {"measurement": "promoter activity interaction Z-score", "setting": "[2]; [22]", "result": "9.87 ± 0.2"}, {"measurement": "promoter activity interaction Z-score", "setting": "[3]; [7]", "result": "0.171 ± 0.69"}, {"measurement": "promoter activity interaction Z-score", "setting": "[3]; [8]", "result": "0.0413 ± 0.047"}, {"measurement": "promoter activity interaction Z-score", "setting": "[3]; [9]", "result": "0.636 ± 0.1"}, {"measurement": "promoter activity interaction Z-score", "setting": "[3]; [10]", "result": "0.0579 ± 0.15"}, {"measurement": "promoter activity interaction Z-score", "setting": "[3]; [11]", "result": "0.648 ± 0.61"}, {"measurement": "promoter activity interaction Z-score", "setting": "[3]; [12]", "result": "0.121 ± 0.51"}, {"measurement": "promoter activity interaction Z-score", "setting": "[3]; [13]", "result": "-0.106 ± 0.46"}, {"measurement": "promoter activity interaction Z-score", "setting": "[3]; [14]", "result": "-0.0276 ± 0.3"}, {"measurement": "promoter activity interaction Z-score", "setting": "[3]; [15]", "result": "-0.351 ± 0.49"}, {"measurement": "promoter activity interaction Z-score", "setting": "[3]; [16]", "result": "0.00292 ± 0.16"}, {"measurement": "promoter activity interaction Z-score", "setting": "[3]; [17]", "result": "-0.133 ± 0.69"}, {"measurement": "promoter activity interaction Z-score", "setting": "[3]; [18]", "result": "0.291 ± 0.42"}, {"measurement": "promoter activity interaction Z-score", "setting": "[3]; [19]", "result": "0.651 ± 0.51"}, {"measurement": "promoter activity interaction Z-score", "setting": "[3]; [20]", "result": "0.268 ± 0.19"}, {"measurement": "promoter activity interaction Z-score", "setting": "[3]; [21]", "result": "0.227 ± 0.64"}, {"measurement": "promoter activity interaction Z-score", "setting": "[3]; [22]", "result": "0.245 ± 0.21"}, {"measurement": "promoter activity interaction Z-score", "setting": "[4]; [7]", "result": "0.0869 ± 0.41"}, {"measurement": "promoter activity interaction Z-score", "setting": "[4]; [8]", "result": "1.13 ± 1.2"}, {"measurement": "promoter activity interaction Z-score", "setting": "[4]; [9]", "result": "0.442 ± 0.56"}, {"measurement": "promoter activity interaction Z-score", "setting": "[4]; [10]", "result": "1.35 ± 0.27"}, {"measurement": "promoter activity interaction Z-score", "setting": "[4]; [11]", "result": "1.03 ± 0.53"}, {"measurement": "promoter activity interaction Z-score", "setting": "[4]; [12]", "result": "-0.488 ± 0.27"}, {"measurement": "promoter activity interaction Z-score", "setting": "[4]; [13]", "result": "0.545 ± 0.89"}, {"measurement": "promoter activity interaction Z-score", "setting": "[4]; [14]", "result": "1.19 ± 0.12"}, {"measurement": "promoter activity interaction Z-score", "setting": "[4]; [15]", "result": "-0.142 ± 0.26"}, {"measurement": "promoter activity interaction Z-score", "setting": "[4]; [16]", "result": "-0.194 ± 0.34"}, {"measurement": "promoter activity interaction Z-score", "setting": "[4]; [17]", "result": "-0.0955 ± 0.42"}, {"measurement": "promoter activity interaction Z-score", "setting": "[4]; [18]", "result": "-0.0533 ± 0.92"}, {"measurement": "promoter activity interaction Z-score", "setting": "[4]; [19]", "result": "-0.121 ± 0.73"}, {"measurement": "promoter activity interaction Z-score", "setting": "[4]; [20]", "result": "-0.257 ± 0.088"}, {"measurement": "promoter activity interaction Z-score", "setting": "[4]; [21]", "result": "0.111 ± 1.4"}, {"measurement": "promoter activity interaction Z-score", "setting": "[4]; [22]", "result": "-1.19 ± 0.4"}, {"measurement": "promoter activity interaction Z-score", "setting": "[5]; [7]", "result": "-0.0276 ± 0.14"}, {"measurement": "promoter activity interaction Z-score", "setting": "[5]; [8]", "result": "0.29 ± 0.3"}, {"measurement": "promoter activity interaction Z-score", "setting": "[5]; [9]", "result": "0.512 ± 0.15"}, {"measurement": "promoter activity interaction Z-score", "setting": "[5]; [10]", "result": "-0.000875 ± 0.083"}, {"measurement": "promoter activity interaction Z-score", "setting": "[5]; [11]", "result": "0.149 ± 0.051"}, {"measurement": "promoter activity interaction Z-score", "setting": "[5]; [12]", "result": "0.331 ± 0.32"}, {"measurement": "promoter activity interaction Z-score", "setting": "[5]; [13]", "result": "0.0369 ± 0.011"}, {"measurement": "promoter activity interaction Z-score", "setting": "[5]; [14]", "result": "0.0413 ± 0.11"}, {"measurement": "promoter activity interaction Z-score", "setting": "[5]; [15]", "result": "0.0939 ± 0.035"}, {"measurement": "promoter activity interaction Z-score", "setting": "[5]; [16]", "result": "0.405 ± 0.044"}, {"measurement": "promoter activity interaction Z-score", "setting": "[5]; [17]", "result": "0.395 ± 0.12"}, {"measurement": "promoter activity interaction Z-score", "setting": "[5]; [18]", "result": "0.167 ± 0.44"}, {"measurement": "promoter activity interaction Z-score", "setting": "[5]; [19]", "result": "0.212 ± 0.044"}, {"measurement": "promoter activity interaction Z-score", "setting": "[5]; [20]", "result": "0.529 ± 0.026"}, {"measurement": "promoter activity interaction Z-score", "setting": "[5]; [21]", "result": "0.257 ± 0.16"}, {"measurement": "promoter activity interaction Z-score", "setting": "[5]; [22]", "result": "0.6 ± 0.85"}, {"measurement": "promoter activity interaction Z-score", "setting": "[6]; [7]", "result": "-0.298 ± 0.42"}, {"measurement": "promoter activity interaction Z-score", "setting": "[6]; [8]", "result": "0.922 ± 0.83"}, {"measurement": "promoter activity interaction Z-score", "setting": "[6]; [9]", "result": "-0.0951 ± 0.85"}, {"measurement": "promoter activity interaction Z-score", "setting": "[6]; [10]", "result": "0.425 ± 0.39"}, {"measurement": "promoter activity interaction Z-score", "setting": "[6]; [11]", "result": "0.642 ± 1.2"}, {"measurement": "promoter activity interaction Z-score", "setting": "[6]; [12]", "result": "0.724 ± 0.083"}, {"measurement": "promoter activity interaction Z-score", "setting": "[6]; [13]", "result": "-0.684 ± 0.056"}, {"measurement": "promoter activity interaction Z-score", "setting": "[6]; [14]", "result": "0.896 ± 0.56"}, {"measurement": "promoter activity interaction Z-score", "setting": "[6]; [15]", "result": "0.921 ± 0.51"}, {"measurement": "promoter activity interaction Z-score", "setting": "[6]; [16]", "result": "0.55 ± 0.57"}, {"measurement": "promoter activity interaction Z-score", "setting": "[6]; [17]", "result": "-0.368 ± 0.11"}, {"measurement": "promoter activity interaction Z-score", "setting": "[6]; [18]", "result": "1.64 ± 0.38"}, {"measurement": "promoter activity interaction Z-score", "setting": "[6]; [19]", "result": "1.37 ± 0.41"}, {"measurement": "promoter activity interaction Z-score", "setting": "[6]; [20]", "result": "1.61 ± 1.5"}, {"measurement": "promoter activity interaction Z-score", "setting": "[6]; [21]", "result": "0.892 ± 0.67"}, {"measurement": "promoter activity interaction Z-score", "setting": "[6]; [22]", "result": "0.579 ± 1"}]}
